Data published in PubChem BioAssay (NCATS).
Where “and” joins values, the source holds several entries; their conditions need not be identical. Equal values may be shown once. Records with an inconclusive call do not appear. Calls of active or inactive are those of the source. Unless noted, calls come from the whole dose curve; as a rule, active = well fitted curve in the direction sought with a large enough effect; inconclusive = small, poorly fitted or top-dose-only effect, or another doubt; inactive = no such curve, though single readings can be large; an effect the other way counts as inactive or inconclusive.

How the values were obtained:
[1] = Cell Viability - BJ (AID 421; calls by dose curve;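 note: potency is the fitted concentration of half-maximal effect; cells exposed to compound for 40 hours at 37 °C before readout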); conditions: BJ fibroblast viability, qHTS
Outline: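 Luminescent ATP signal (CellTiter-Glo, 20 min at room temperature) served as the read-out of viable BJ cells after 40 hours of compound treatment. Responses were scaled between DMSO and 100 uM tamoxifen, and AC50 values were obtained by Hill modeling.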

[2] = Cell Viability - HepG2 (AID 433; calls by dose curve;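 note: potency is the fitted concentration of half-maximal effect; potency for ATP loss meaning cytotoxicity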); conditions: qHTS
Outline: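 HepG2 hepatocellular carcinoma cells (1500/well) were treated with compounds for 40 h at 37 °C in complete medium; intracellular ATP was read by CellTiter-Glo luminescence. Data were normalized to DMSO and 100 uM tamoxifen, and AC50 came from Hill fits.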

[3] = Cell Viability - MRC5 (AID 434; calls by dose curve;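 note: potency is the fitted concentration of half-maximal effect; cells exposed to compound for 40 hours at 37 °C; potency reflects cytotoxicity seen as loss of intracellular ATP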); conditions: MRC5 lung fibroblast viability, qHTS
Outline: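 Decrease in intracellular ATP, quantified by luciferase light output, reflects compound toxicity toward MRC5 cells exposed for 40 hr in complete culture medium. Concentration-response curves, scaled between DMSO and 100 uM tamoxifen, gave AC50 values.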

[4] = Cell Viability - N2a (AID 540); conditions: N2a mouse neuroblastoma cell viability; at 92.2 µM (top of the series);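 note: plate controls were DMSO alone for no effect and tamoxifen control for full effect; nearly all actives have a fitted effect of over 45% in size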
Outline: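 CellTiter-Glo ATP luminescence, read 20 min after reagent at room temperature, reported viability following 40 h compound treatment at 37 °C. N2a mouse neuroblastoma cells seeded 1500/well; Hill equation gave AC50.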

[5] = Cell Viability - HUV-EC-C (AID 542); conditions: HUV-EC-C endothelial cell viability, qHTS; series mostly up to 92.2 µM; note: % is set by controls: 0 for no effect and ±100 for the full control effect; nearly all actives have a fitted effect of over 35% in size
Outline: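 CellTiter-Glo luminescence measured ATP loss in HUV-EC-C cells (1000/well) after 40 hr compound exposure at 37 °C, in complete culture medium. Concentration-response data were Hill-fitted to give AC50.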

[6] = Cell Viability - SH-SY5Y (AID 544); conditions: SH-SY5Y neuroblastoma cell viability; viability change, negative = cytotoxic: at 92.2 µM (top of the series); note: nearly all actives have a fitted effect of over 55% in size
Outline: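 Cytotoxicity measured via ATP-dependent luciferase luminescence (CellTiter-Glo) following 40 h, 37 °C exposure of 1500 SH-SY5Y cells per well. Concentration-response data were fitted with the standard Hill equation to give AC50.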

[7] = Cell Viability - Renal Proximal Tubule (AID 545); conditions: renal proximal tubule cells viability; at 91.7 µM (top of the series), primary cells of rat origin unless noted; note: nearly all actives have a fitted effect of over 40% in size
Outline: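 Primary rat renal proximal tubule cells (1000/well) were treated with compounds for 40 hr at 37 °C in complete medium. Intracellular ATP was measured by CellTiter-Glo luminescence, and AC50 values came from Hill-equation fits of concentration-response data.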

[8] = Cellular Toxicity (caspase-3) Jurkat (AID 655); conditions: Jurkat caspase-3 activation, luminescence, DMSO = 0%, tamoxifen = 100%; at 92.2 µM (top of the series);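 note: cells exposed to compound for 16 h at 37 °C before reading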
Outline: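 Jurkat cells (5000/well) in complete medium were treated with compounds for 16 hr at 37 °C, then Caspase-Glo 3/7 luminescence was read after 20 min at room temperature. Data normalized to DMSO (basal) and 100 uM tamoxifen (100%); AC50 from Hill fit.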

[9] = Cellular Toxicity (caspase-3) HUV-EC-C (AID 656); conditions: HUV-EC-C cells, caspase-3 activation (apoptosis), vehicle = 0, 100 µM tamoxifen = 100%; series mostly up to 92.2 µM
Outline: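 HUV-EC-C endothelial cells, 1000/well, were pre-incubated 5 hr at 37°C, then exposed to compounds for 16 hr at 37°C. Caspase-Glo 3/7 luminescence was read after 20 min at room temperature. AC50 came from Hill fits, normalized to DMSO and 100 uM tamoxifen.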

[10] = Cellular Toxicity (caspase-3) SHSY5Y (AID 657); conditions: SH-SY5Y caspase-3 activation, DMSO zero, 10 µM staurosporine = 100%; series mostly up to 91.7 µM
Outline: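 SH-SY5Y human neuroblastoma cells (1500/well) were treated with compounds for 16 h at 37 °C, then Caspase-Glo 3/7 luminescence was read after 1 h at room temperature. Data normalized to DMSO and 10 uM staurosporine; AC50 from Hill fits.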

[11] = Cellular Toxicity (caspase-3) BJ (AID 658); conditions: BJ fibroblasts, luminescence, normalized: DMSO 0%, staurosporine 100%; series mostly up to 91.7 µM
Outline: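 Plated BJ cells (1000/well) rested 5 hr, received compound for 16 hr at 37 °C, then Caspase-Glo 3/7 reagent for 1 hr at room temperature before luminescence reading.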

[12] = Cellular Toxicity (caspase-3) MRC-5 (AID 659); conditions: MRC-5 cells, luminescence, normalized: DMSO 0%, 10 µM staurosporine 100%; series mostly up to 91.7 µM
Outline: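 Apoptosis readout in MRC-5 cells: luciferase light generated after caspase 3/7 cleaves a peptide-aminoluciferin substrate, measured post 16 hr compound incubation at 37 °C.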

[13] = Cellular Toxicity (caspase-3) SK-N-SH (AID 661); conditions: SK-N-SH caspase-3 activation, qHTS, DMSO as zero, staurosporine as full; series mostly up to 91.7 µM
Outline: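 Caspase 3/7 activation was read by luminogenic substrate cleavage after 16 hour treatment of SK-N-SH cells. Signal was scaled between DMSO and 10 uM staurosporine, and concentration-response data were fitted with the Hill equation for AC50.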

[14] = Cellular Toxicity (caspase-3) H-4-II-E (AID 663); conditions: H-4-II-E rat hepatoma, scaled: DMSO 0%, 100 µM tamoxifen 100%; series mostly up to 92.2 µM;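 note: cells exposed to compound for 16 hr before readout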
Outline: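 Caspase 3/7 activation measured in H-4-II-E cells in complete culture medium after 16 hr treatment at 37 °C, using luciferase-coupled substrate readout; AC50 values come from Hill-equation fits of normalized concentration-response data.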

[15] = Cellular Toxicity (caspase-3) Renal Proximal Tubule (AID 667); conditions: renal proximal tubule cells; at 91.7 µM (top of the series), primary cells freshly taken from rat, solvent-only wells 0%, staurosporine 100% unless noted;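 note: cells exposed to compound for 16 hours at 37 °C before detection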
Outline: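 Primary rat proximal tubule cells, 1000/well, 5 h plating at 37 °C, then compound 16 h at 37 °C. Caspase-Glo 3/7 reagent, 1 h RT, luminescence. Normalized to DMSO (basal) and 10 uM staurosporine (100%); Hill-fit AC50.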

[16] = qHTS Assay for Identification of Small Molecule Inducers of Hypoxia Response (AID 2120; active = well fitted curve in the direction sought with a large enough effect in the signal ratio, with a control signal flat, not every such curve was filed as active; the % refers to the signal ratio; note: 0% is about no effect); conditions: hypoxia response reporter cells, beta-lactamase ratio readout; series mostly up to 104 µM
Outline: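 Reporter induction read as the CCF4 blue/green (460nm/530nm) emission ratio after 2.5 h dye loading at room temperature. ME-180 HRE-beta-lactamase cells received titrated compounds for 17 h at 37 degrees Celsius; AC50 values derived.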

[17] = qHTS assay for small molecule agonists of the antioxidant response element (ARE) signaling pathway measured by Nrf2-dependant transcriptional activity - cell viability counter screen (AID 720653; active = well fitted curve in the direction sought with a large enough effect in the repeat runs; an effect the other way counts as inactive or inconclusive; note: % is set by controls: 0 for no effect and ±100 for the full control effect); conditions: ARE-bla HepG2 viability, CellTiter-Glo ATP luminescence, 16 h; stronger effect = lower value
Outline: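 ARE-bla HepG2 cells (2,000/well) rested 5 hrs at 37C/5% CO2, then exposed to compounds in DMSO for 16 hrs. Viability was read in the same wells as intracellular ATP by luminescence, 30 min at room temperature after reagent addition.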

[18] = qHTS assay for cell viability of HEK293 cells (AID 743288); conditions: ATP luminescence (CellTiter-Glo), 18 h; max response: stronger effect = lower value; note: % is set by controls: 0 for no effect and ±100 for the full control effect; nearly all actives have a fitted effect of over 50% in size
Outline: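 After 18 h compound exposure at 37 C, parental HEK293 cells (2,000/well) are lysed with CellTiter-Glo and luminescence is read following 30 min at room temperature.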

[19] = qHTS assay for cell viability of the p53RE-bla HCT-116 cell line (AID 743292); conditions: p53RE-bla HCT-116 viability, ATP luminescence, 16 h; series mostly up to 95 µM; note: % is set by controls: 0 for no effect and ±100 for the full control effect; nearly all actives have a fitted effect of over 55% in size
Outline: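 CellSensor p53RE-bla HCT-116 cells, 4,000/well, preincubated 5 h at 37 C, then exposed to compounds in DMSO for 16 h at 37 C. Viability read as CellTiter-Glo luminescence (intracellular ATP) after 30 min at room temperature.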

N#CCCCl
inactive: Potency [1] > 92 µM | Potency [2] > 92 µM | Potency [3] > 92 µM | activity change, negative = cytotoxicity [4] -2.76% and -3.85% | Potency [5] | Potency [6] | activity change, negative = cytotoxicity [7] 1.51% and -5.91% | caspase-3 activation [8] -0.233% and -1.87% | outcome [9] | outcome [10] | outcome [11] | outcome [12] | outcome [13] | outcome [14] | caspase-3 activation [15] -13% and 8.86% | outcome [16] | max response [17] 4.67% and 7.37% | max response [18] -10.6% and 0.832% | Potency [19]

Cc1ccc2ccccc2c1
inactive: Potency [1] > 92 µM | Potency [2] > 92 µM | Potency [3] > 92 µM | activity change, negative = cytotoxicity [4] -3.22% | Potency [5] | Potency [6] | activity change, negative = cytotoxicity [7] -15.4% | caspase-3 activation [8] 1.17% | outcome [9] | outcome [10] | outcome [11] | outcome [12] | outcome [13] | outcome [14] | caspase-3 activation [15] 18.4% | outcome [16] | max response [17] -3.38% | max response [18] 2.28% | Potency [19]

C=C(C)C(=O)OCC1CO1 (centres undefined)
inactive: Potency [1] > 92 µM | Potency [2] > 92 µM | Potency [3] > 92 µM | activity change, negative = cytotoxicity [4] -4.08% | Potency [5] | Potency [6] | activity change, negative = cytotoxicity [7] -4.58% | caspase-3 activation [8] 1.42% | outcome [9] | outcome [10] | outcome [11] | outcome [12] | outcome [13] | outcome [14] | caspase-3 activation [15] -4.2% | outcome [16] | max response [17] 1.28% | max response [18] 3.25% | Potency [19]

Nc1c(Cl)c(Cl)nc(C(=O)O)c1Cl
inactive: Potency [1] > 92 µM | Potency [2] > 92 µM | Potency [3] > 92 µM | activity change, negative = cytotoxicity [4] -4.43% | Potency [5] | Potency [6] | activity change, negative = cytotoxicity [7] -10.2% | caspase-3 activation [8] 0.643% | outcome [9] | outcome [10] | outcome [11] | outcome [12] | outcome [13] | outcome [14] | caspase-3 activation [15] -0.472% | outcome [16] | max response [17] 5.28% and -6.28% and -12.8% | max response [18] -0.605% and -10.4% and -8.99% | Potency [19]

CCCCCCCC(=O)Cl
inactive: Potency [1] > 92 µM | Potency [2] > 92 µM | Potency [3] > 92 µM | activity change, negative = cytotoxicity [4] 1.92% | Potency [5] | Potency [6] | activity change, negative = cytotoxicity [7] -1.44% | caspase-3 activation [8] -0.927% | outcome [9] | outcome [10] | outcome [11] | outcome [12] | outcome [13] | outcome [14] | caspase-3 activation [15] 8.29% | outcome [16] | max response [17] 7.34% | max response [18] -11% | Potency [19]

CC(C)(c1ccccc1)c1ccc(O)cc1
inactive: Potency [1] > 92 µM | Potency [2] > 92 µM | Potency [3] > 92 µM | activity change, negative = cytotoxicity [4] -9.3% | Potency [5] | Potency [6] | activity change, negative = cytotoxicity [7] -9.32% | caspase-3 activation [8] 11.6% | outcome [9] | outcome [10] | outcome [11] | outcome [12] | outcome [13] | outcome [14] | caspase-3 activation [15] 4.59% | outcome [16] | max response [17] 9.52% and -12.4% | max response [18] -13.3% and 1.83% | Potency [19]
